The list is not random: actives were taken first. Their share in the collection is about 3.6%.
HSF1 activator = increases HSF-1 driven luciferase reporter signal; NIH3T3-HGL HSF-1 luciferase reporter, MG132, 8 h; 100% = twice DMSO control signal; AID 504408; activation, % at 9 µM; hit rate 1.7% among 300,000;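 active means mean replicate activation of at least 50% with a set share of replicates each reaching 50%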;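 further: 0% = median of the neutral control wells and 100% = twice that signal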
TWEAK-Fn14 inh = TWEAK-Fn14 signaling inhibition; TWEAK-stimulated Fn14 reporter cells, luciferase luminescence, 8 h; inhibition, % at 10 µM; hit rate 2% among 360,000; AID 1159606; in the data active means inhibition above about 50%
HSF1 inhib = HSF1 inhibition; AID 2098; NIH3T3-HGL HSE-luciferase, MG132-induced, luminescence 8 h; hits give low values; hit rate 0.77% among 300,000; activity change, negative = inhibition, % at 7.5 µM (by protocol);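 active means more than half of replicate wells show activity change below -50%, luminescence cut by over half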;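 further: luciferase reports HSF-1 transcriptional activity via heat shock element; 0% = median of DMSO wells and -100% = zero luminescence signal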
TROY NFkB inh = TROY signaling inhibition; Q293 LMP1-TROYcd NF-kB luciferase reporter, 4 h; inhibition, % at 10 µM; hit rate 0.98% among 360,000; AID 1347056;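 active means compounds whose plate-normalised and pattern-corrected inhibition of the luciferase reporter signal at the single screening dose is 50% or more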
LMP1 NFkB inh = reduces LMP1-driven NF-kappaB luciferase signal. LMP1-induced NF-kappaB luciferase reporter cells, luminescence. inhibition, % at 12.5 µM. hit rate 0.69% among 350,000. AID 504558; in the data active means inhibition above about 41%;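 further: 0% = neutral control wells and 100% = reference inhibitor control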
LGR2 inh = inhibitors of bursicon-induced Drosophila LGR2 receptor cAMP signaling; hit rate 0.35% among 380,000; HEK293 LGR2, CRE-luciferase, bursicon-stimulated, 4 h; inhibition, % at 9.99 µM; AID 720647;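 active means drop in luminescence signal, shown as inhibition above about 50% in the replicate tests, limit read from the data, passing the limit was not always enough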;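 further: agonist challenge used bursicon conditioned medium at about half maximal strength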
* hit, by the source's call; ? = inconclusive; . = not tested or not shown.

SMILES	HSF1 activator	TWEAK-Fn14 inh	HSF1 inhib	TROY NFkB inh	LMP1 NFkB inh	LGR2 inh
Cc1ccc(S(=O)(=O)N(C)C[C@H]2Oc3ccc(NS(=O)(=O)c4c(C)noc4C)cc3C(=O)N([C@H](C)CO)C[C@@H]2C)cc1	.	.	.	.	.	19
CC(=O)N(C)C[C@@H]1Oc2cc(-c3ccc(F)cc3)ccc2S(=O)(=O)N([C@H](C)CO)C[C@@H]1C	.	.	.	.	.	-6
Cc1cc(/C=N/NC(=O)c2cccs2)c(C)n1-c1ccccc1	-74	80*	-69*	63*	17	.
CCOc1cc(/C=C2/C(=N)N3N=C(CC)SC3=NC2=O)ccc1OC(=O)c1ccco1	26	3	-2	17	43*	17
O=[N+]([O-])c1ccc(C(=S)N2CCCC2)cc1	-12	-10	-2	14	-13	-5
O=C(O)CSc1c(-c2cccs2)[nH]c2ccccc12	11	17	3	11	5	-11
CCN(CC)c1ccc(/C=N/Nc2nc(C)cc(=O)[nH]2)c(O)c1	12	30	-2	2	61*	15
C[C@@H]1CN([C@@H](C)CO)C(=O)c2cccc(NC(=O)c3cnccn3)c2O[C@@H]1CN(C)Cc1ccc(C(F)(F)F)cc1	.	.	.	.	.	3
O=C(Nc1ccccc1)N1CCCc2ccccc21	18	8	8	-1	1	.
Cc1oc2c(c1C(=O)c1ccc(Cl)cc1)C(=O)C(=O)c1ccccc1-2	-11	91*	7	38	90*	.
Cc1cc(C(=O)COc2cccc([N+](=O)[O-])c2)c(C)n1C1CC1	.	-11	.	-33	-38	.
CC(C)(C)C(=O)N1CCc2cc(-c3csc(N)n3)ccc21	-51	67*	?	24	17	.
COc1ccc2c3c(n(C)c2c1)[C@@H](CO)N(S(C)(=O)=O)CC31CN(C(=O)C2CCCC2)C1	.	.	.	.	.	-6
O=C1CC(NC23CC4CC(CC(C4)C2)C3)C(=O)N1c1ccc2c(c1)OCO2 (configuration not stated)	-41	33	-26	56*	-4	-8
COc1ccc(CN2CSC(=S)N(Cc3ccccc3)C2)cc1	11	-12	5	-20	35	-5
O=C(CCC(=O)c1cccs1)NC(c1ccccc1)c1ccccc1	0	3	2	-28	-7	.
C/C(=N/OC(=O)c1ccc(C)cc1)c1cccs1	-1	29	-8	62*	2	.
Cc1ccccc1/C=C1\SC(=S)N(/N=C/c2cc([N+](=O)[O-])ccc2O)C1=O	-1	17	-3	78*	-8	5
COCCNC(=O)C[C@@H]1C[C@H]2c3cc(NS(=O)(=O)c4ccc(F)cc4)ccc3O[C@H]2[C@@H](CO)O1	.	.	.	.	.	6
O=C(N[C@@H]1C=C[C@H](CC(=O)N2CCc3ccccc3C2)O[C@H]1CO)C1CCOCC1	.	.	.	.	.	4
S=C1SCN(Cc2ccccc2)CN1Cc1ccco1	.	10	.	-4	42*	-2
COc1ccc(C(C)=O)cc1CSc1nnc(C)s1	4	6	7	11	-6	.
C[C@H]1CN([C@@H](C)CO)C(=O)Cc2cc(NC(=O)NC3CCCCC3)ccc2O[C@@H]1CN(C)C(=O)NC1CCCCC1	.	.	.	.	.	4
O=C(Nc1ccccc1Cl)c1ccc(C(=O)Nc2ccccc2Cl)cc1	-9	-3	-9	62*	85*	2
CCc1cc(=O)oc2c(C)c(OC(C)C(=O)NCCCN3CCOCC3)ccc12 (configuration not stated)	5	-14	-6	3	-3	-9
O=C([C@H]1[C@H](CO)[C@H]2Cn3c(ccc(/C=C/c4ccccc4)c3=O)[C@H]2N1CC1CC1)N1CCOCC1	.	.	.	.	.	-3
O=C(NNc1nc2ccccc2s1)c1ccccc1F	17	3	-3	69*	-8	-28
CNC1=C(N(C(C)=O)c2ccc(Br)cc2)C(=O)c2ccccc2C1=O	-40	91*	-33	64*	25	13
O=C(CCc1ccc(F)c(F)c1)NC1CCCN(Cc2ccc(Cl)cc2)C1 (configuration not stated)	21	-12	2	-7	80*	1

From PubChem BioAssay
